# Source: PubChem BioAssay AID2165 (The Scripps Research Institute Molecular Screening Center, 2009)
# The source made the active and inactive calls. No stated cut-off is given here; in the data, active means IC50 below about 9 µM; inactive means the rest.
# Tested on: Ba/F3 Cytotoxicity
# Test: JAK2V617F kinase, IRF1 reporter and Ba/F3 cytotoxicity panel, late-stage follow-up, HEL and Ba/F3 cells (AID 2165)
row,Structure (SMILES),IC50
1,CC(C)[C@@H](CO)Nc1nc(Nc2cccc(Cl)c2)c2ncn(C(C)C)c2n1,0.95 µM (active)
2,N#CC(C#N)=Cc1cc(O)c(O)c(I)c1,8.99 µM (active)
3,N#CC(C#N)=Cc1ccc(O)c(O)c1,2.56 µM (active)
